# PubChem BioAssay AID1508622 (National Center for Advancing Translational Sciences (NCATS), 2021)
# Active and inactive are the calls of the source. Calls follow the shape of the dose curve; as a rule, active = well fitted activation curve with a large enough effect; inconclusive = small, poorly fitted or top-dose-only effect; inactive = no such curve, though single readings can be large or run the other way.
# Assay: Confirmatory qHTS for Identification of Small Molecule Activators of Huntingtin-Antisense Promoter Activity
# Settings: HEK293 HTT-AS promoter firefly luciferase reporter, 24 h; series mostly up to 57.5 µM; activity change, positive = activation: at the top concentration
# How it was run: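 Activity normalized between vehicle control (0%) and zero RLU (-100%) from firefly luminescence (Dual-Glo). Compounds, up to 57.5 uM final, incubated 24 h at 37C on HEK293 reporter cells plated 24 h earlier.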
# Potency is read from the fitted curve at half-maximal effect.
SMILES,"activity change, positive = activation",Potency
Cc1c(Cl)ccc2sc(N3CCN(C(=O)CCS(=O)(=O)c4ccc(F)cc4)CC3)nc12,-93.8% (inactive),–
CCC(Oc1ccccc1)C(=O)N1CCN(Cc2cc(=O)n3nc(-c4cccc(C)c4)sc3n2)CC1 (stereo not given),-36.5% (inactive),–
Cc1ccc(Cl)cc1N1CCN(C(=O)Cn2cnc3nc4c(cc3c2=O)CCCC4)CC1,-39.4% (inactive),–
COc1ccc(NC(=O)c2cc(S(=O)(=O)NCCC3=CCCCC3)ccc2F)cc1,-95.1% (inactive),–
COc1cccc([C@@H](C)NCCCc2ccccc2Cl)c1,-23.4% (inactive),–
COc1ccc(-c2noc(N3CCC(C(=O)N4CCN(c5cccc(OC)c5)CC4)CC3)n2)cc1,-80.5% (inactive),–
O=C(NCc1ccccc1)c1cc2ccc3cccnc3c2[nH]1,–,2130 nM (active)
C[n+]1cc2c3c(ccc2c2ccc4cc5c(cc4c21)OCO5)OCO3,-92.6% [at 24 µM] (inactive),–
CCOc1ccc(NCc2cccn2-c2nnc(N3CCC(C(=O)NCCc4ccc(OC)c(OC)c4)CC3)s2)cc1,-60.3% (inactive),–
CCOC(=O)c1cc(-c2ccccc2)n(CCCC(=O)Nc2ccc(CC)cc2)c1C,-45.8% (inactive),–
O=C(CN1C(=O)C2(SCC(=O)N2c2cccc(Cl)c2)c2ccccc21)NCCc1ccccc1 (stereo not given),-24.2% (inactive),–
O=C(NCCc1nc2ccccc2n1CCCOc1ccc(Cl)cc1)C1CCCCC1,-46% (inactive),–
CCCS(=O)(=O)NCCc1sc2nc(-c3ccc(F)cc3)nn2c1C,-91% (inactive),–
CCOC(=O)Cc1ccc(NC(=O)N(Cc2ccc(CC)cc2)Cc2cn[nH]c2-c2ccc(OC)cc2)cc1,-29.3% (inactive),–
Cc1cc(F)ccc1NC(=O)C1CCCN(C(=O)c2cnn(-c3ccccc3)c2-n2cccc2)C1 (stereo not given),-38.7% (inactive),–
